# Data reported in PubChem BioAssay AID1930 (Vanderbilt High Throughput Screening Facility, 2009).
# The source made the active and inactive calls. No rule for the calls is given here.
# Target: Muscarinic acetylcholine receptor M2 (Homo sapiens) (UniProt P08172)
# Assay: ACh potency shift at human M2 – cell-based, Gqi5 chimera, calcium, selectivity assay for M4 PAM project (AID 1930)
# Settings: hM2/Gqi5 cells, ACh calcium response fold-shift; series mostly up to 10 µM; ACh response, % of max: at the top concentration
# Sequence of Muscarinic acetylcholine receptor M2 (Homo sapiens) (P08172 whole entry, looked up): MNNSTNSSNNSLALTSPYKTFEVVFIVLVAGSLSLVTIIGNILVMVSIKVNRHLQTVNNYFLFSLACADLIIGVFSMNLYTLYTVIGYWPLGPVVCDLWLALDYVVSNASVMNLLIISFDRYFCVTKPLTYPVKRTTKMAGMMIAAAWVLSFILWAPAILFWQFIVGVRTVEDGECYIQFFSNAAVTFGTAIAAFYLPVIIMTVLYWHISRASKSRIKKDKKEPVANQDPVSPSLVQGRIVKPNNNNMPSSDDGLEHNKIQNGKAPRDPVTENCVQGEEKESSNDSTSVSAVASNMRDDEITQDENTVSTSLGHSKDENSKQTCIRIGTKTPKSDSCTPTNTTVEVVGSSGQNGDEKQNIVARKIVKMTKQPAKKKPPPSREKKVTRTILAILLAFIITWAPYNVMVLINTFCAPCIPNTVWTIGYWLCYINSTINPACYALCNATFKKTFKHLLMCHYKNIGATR
row,Structure (SMILES),"ACh response, % of max"
1,Cc1cc(OCc2ccncc2)nc2sc(C(=O)NCc3cc(F)ccc3F)c(N)c12,95.8 (inactive)
2,Cc1cc(OCCN2CCOCC2)nc2sc(C(=O)NC(C)(C)C)c(N)c12,96.2 (inactive)
3,COc1ccc(CNC(=O)c2sc3nc(OCc4ccncc4)cc(C)c3c2N)cc1,102 (inactive)
4,Cc1cc(OCc2ccncc2)nc2sc(C(=O)NCc3cccc(F)c3F)c(N)c12,97.2 (inactive)
